Measurements reported in the supplement of paper PMC9950053.
Structures can show the parent of a compound that is named as a salt.

System: Danio rerio larvae (5 dpf)
Experiment: combined upward orientation toward moving lines (periods 7-14) minus DMSO control (percentage points); higher = more orientation with moving lines than DMSO larvae
Details: 10 µM; exposure time: 3 h pre-incubation + 3 h imaging
Method: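 Wild-type 5 dpf zebrafish larvae (n=48 per drug, 96-well plates, 28.5 °C) were exposed to Tocris FDA-approved library compounds at 10 µM (0.1% DMSO) for 3 h before and 3 h during imaging. Images were taken every 6 s during visual (moving coloured lines) and acoustic stimuli, and larvae were tracked with the DeepLabCut-based Z-LaP Tracker. Each behavioural measure is the treated-group mean minus the DMSO vehicle control mean (n=844), in percentage points. This mapping covers compounds with 4-character plate codes.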

| Compound | combined upward orientation toward moving lines |
| --- | --- |
| N[C@@H]1C[C@H]1c1ccccc1 [Tranylcypromine hydrochloride] | 1.03 |
| O=c1[nH]c2ccccc2n1C1CCN(CCCC(c2ccc(F)cc2)c2ccc(F)cc2)CC1 [Pimozide] | -5.82 |
| COc1cc2c(cc1OC)C1CC(=O)C(CC(C)C)CN1CC2 (stereo unspecified) [Tetrabenazine] | -21.4 |
| Cc1cccc([C@H](C)c2c[nH]cn2)c1C [Dexmedetomidine hydrochloride] | -0.0673 |
| C=CCN1C[C@H](C(=O)N(CCCN(C)C)C(=O)NCC)C[C@@H]2c3cccc4[nH]cc(c34)C[C@H]21 [Cabergoline] | -13.9 |
| CCN(C)C(=O)Oc1cccc([C@H](C)N(C)C)c1 [Rivastigmine tartrate] | -5.99 |
| CC[C@@H](C(N)=O)N1CCCC1=O [Levetiracetam] | -2.84 |
| C=C1C[C@@H]2[C@H](CC[C@]3(C)C(=O)CC[C@@H]23)[C@@]2(C)C=CC(=O)C=C12 [Exemestane] | 1.27 |
| CN1C[C@H](C(=O)N[C@]2(C)O[C@@]3(O)[C@@H]4CCCN4C(=O)[C@H](Cc4ccccc4)N3C2=O)C[C@@H]2c3cccc4[nH]cc(c34)C[C@H]21 [Dihydroergotamine mesylate] | -20.6 |
| CC(C)C[C@H]1C(=O)N2CCC[C@H]2[C@]2(O)O[C@](NC(=O)[C@@H]3C=C4c5cccc6[nH]c(Br)c(c56)C[C@H]4N(C)C3)(C(C)C)C(=O)N12 [Bromocriptine mesylate] | -39 |
| CC(O)(CS(=O)(=O)c1ccc(F)cc1)C(=O)Nc1ccc(C#N)c(C(F)(F)F)c1 (stereo unspecified) [Bicalutamide] | -2.4 |
